Rows were chosen to be rich in hits. Some 3.3% of all compounds tested hit in one or more screens of this group.
PI4K2A block = blocks human PI4K2A kinase activity; Q9BTU6; purified PI4K2A, ADP-Glo luminescence, 1 h; active compounds read low; activity change, negative = inhibition, % at 76.9 µM; 0.13% of 420,000 active; AID 1346378; in the data active = activity change below about -50%; inconclusive = mostly about -30% to -49%;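 note: -100% = wells without enzyme as full effect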
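PI4K2A activity was measured by ADP-Glo luminescence: enzyme (4 ug/mL stock) and phosphatidylinositol (1.2 mM stock) in Tris pH 7.5/MgCl2/EGTA/Triton X-100 buffer were reacted with ATP (300 microM stock) for one hour at ambient temperature.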
LDHA block = blocks human lactate dehydrogenase A | P00338 | purified LDHA, NADH/diaphorase-resazurin fluorescence; active compounds read low | activity change, % (values are at about 110 or 230 µM) | 0.15% of 480,000 active; in the data active = activity change below about -30%; inconclusive = mostly about -25% to -30%;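 note: plate controls were DMSO wells for no effect and wells without enzyme for full effect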
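Resorufin fluorescence (ex540/em590), read at 0 and 20 min after diaphorase/resazurin addition, reports the NADH left after a 5 min room-temperature reaction of 2 nM human LDH5 with 0.06 mM NADH and 0.2 mM pyruvate.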
PI5P4Ka inh = inhibitors of human PI5P4K alpha; 1.2% of 330,000 active; PI5P4Kalpha enzyme, ADP-Glo luminescence, 60 min; active compounds read low; P48426; max response, %; active = max response of -50% or lower; inconclusive = between -30% and -50%; inactive = -30% or higher; note: value at the top dose of about 77 µM; % is set by controls: 0 for no effect and ±100 for the full control effect
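Luminescence from ADP-Glo served as readout of PI5P4Kalpha activity in a qHTS format. Reaction: enzyme, substrate, compound, ATP at 5 microM final, 60 min at RT.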
D3 ag = activates the human D3 dopamine receptor; P35462; 0.58% of 410,000 active; AID 652048; max activation, %; D3R DiscoveRx beta-arrestin cells, luminescence, 90 min; in the data active = max activation above about 30%; note: 0% is about no effect
Target sequence (P35462 whole entry, looked up): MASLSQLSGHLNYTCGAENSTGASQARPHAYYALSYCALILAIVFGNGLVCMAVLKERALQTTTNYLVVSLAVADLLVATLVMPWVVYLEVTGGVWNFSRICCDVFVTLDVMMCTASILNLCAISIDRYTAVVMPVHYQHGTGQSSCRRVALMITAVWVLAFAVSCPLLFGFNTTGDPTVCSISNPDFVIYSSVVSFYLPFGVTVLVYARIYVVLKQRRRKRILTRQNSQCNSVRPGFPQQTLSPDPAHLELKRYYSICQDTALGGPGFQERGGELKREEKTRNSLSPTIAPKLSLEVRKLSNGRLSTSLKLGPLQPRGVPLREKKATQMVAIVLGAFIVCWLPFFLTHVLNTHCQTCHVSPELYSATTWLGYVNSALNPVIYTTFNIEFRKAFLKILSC
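Agonist mode: compounds and dopamine controls were applied to plated cells for 90 min at 37 degrees C after an overnight attachment at 1500 cells/well. Luminescent read-out followed 30 - 60 minutes at room temperature with DiscoveRx detection reagent.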
D3 antag = antagonists of human D3 dopamine receptor. P35462. D3R cells, DiscoveRx beta-arrestin luminescence, antagonist mode; active compounds read low. max response, negative = inhibition, %. 2.5% of 360,000 active; in the data active = max response below about -50%; inconclusive = no clear call, values can overlap the other calls; note: % is set by controls: 0 for no effect and ±100 for the full control effect
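Cells expressing the human receptor were seeded at 1500 cells/well, incubated overnight at 37 degrees C in 5% CO2, then exposed to library compounds with dopamine controls for 90 minutes at 37 degrees C before luminescent detection.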
ADP-Glo counter = ADP-Glo luciferase interference, PI5P4K counter-screen; shares compounds with PI5P4Ka inh; ADP-Glo detection counter-screen, luciferase luminescence, no enzyme; Potency, µM (series often up to 76.9 µM), for inactives: top-dose activity change, negative = inhibition, hits mostly inhibitors; 1,100 tested, under 10 active; AID 743285; active = well fitted curve in the direction sought with a large enough effect; inconclusive = small, poorly fitted or top-dose-only effect, or another doubt; inactive = no such curve, though single readings can be large or run the other way
Active calls of the source: *.

`C=CCn1c(SCC(=O)c2ccc(CNC(C)=O)o2)nc2scc(C3CC3)c2c1=O` gave PI4K2A block -16.5, LDHA block 2.1, PI5P4Ka inh -56.0*, D3 ag -11.6 and D3 antag 6.4.
Screening Cc1c2occ(C(C)(C)C)c2cc2c1oc(=O)c1ccccc12 returned LDHA block 0.1.
For O=C1COc2ccc(S(=O)(=O)NCCc3ccccc3)cc2N1 the results were PI4K2A block 0.9, LDHA block -3.3, PI5P4Ka inh -50.8*, D3 ag 2.1, D3 antag 4.0 and ADP-Glo counter 1.7%.
Screening O=C1NC[C@H](CCCCN2C[C@H](Cc3ccc(O)cc3)N(CC3CCCCC3)C(=O)C2=O)N(CCC2CCCCC2)C1=O returned PI4K2A block 4.8, LDHA block -1.3, PI5P4Ka inh -0.3, D3 ag 2.6 and D3 antag 12.3.
Cc1cc(Nc2ccccc2C(=O)O)n2ncnc2n1 was read as PI4K2A block -1.8, LDHA block -4.8, D3 ag 0.8, D3 antag -8.5 and ADP-Glo counter 0.8%.
CCOP(=O)(OCC)c1nc(-c2ccccc2)oc1N(C)C was read as LDHA block 4.6.
For O=C(CCS(=O)(=O)Cc1ccccc1)Nc1nc2c(s1)CCCC2 the results were PI4K2A block 0.2, LDHA block -3.5, D3 ag -11.4 and D3 antag -102.9*.
For NC(=O)c1ccsc1NC(=O)c1ccc([N+](=O)[O-])o1 the results were PI4K2A block 4.8, LDHA block -9.3, PI5P4Ka inh -52.1*, D3 ag -7.7, D3 antag 0.0 and ADP-Glo counter -15.3%.
`c1cc2c(cc1C1=NNC(=NC3CC3)SC1)OCCO2` gave PI4K2A block inconclusive, LDHA block -5.7, PI5P4Ka inh -50.9*, D3 ag 0.1, D3 antag -11.3 and ADP-Glo counter inconclusive.
Cn1nc(-c2ccc(OCC(=O)NC(C)(C)C)cc2)c2ccccc2c1=O was read as LDHA block 9.6.
`COc1ccc(Cl)cc1NC(=O)COCc1cc(-c2ccc(F)cc2)on1` gave LDHA block 10.2.
For CN1CCN(S(=O)(=O)c2ccc(N(C)CCOc3ccc(Cl)cc3)nc2)CC1 the results were LDHA block -22.2.
`Cc1nc2ccc(NC3=NCCCCC3)cc2s1` gave PI4K2A block -2.2, LDHA block 5.1, PI5P4Ka inh -54.6*, D3 ag 4.1, D3 antag -28.3 and ADP-Glo counter -9.8%.
Screening O=[N+]([O-])c1c(NCCO)cc(N2CCCCCC2)c2nonc12 returned PI4K2A block 2.9, LDHA block -0.5, PI5P4Ka inh 0.3, D3 ag 0.0 and D3 antag -1.8.
Screening CCOC(=O)N1CCN(C(=O)C[C@@H]2C(=O)N3CCCC4=C3[C@@]2(C(=O)OCC)CCC4)CC1 returned PI4K2A block -3.9.
Screening Cc1c(C(=O)Nc2ccc3c(c2)OCCO3)sc2ncnc(N3CCCCC3C)c12 (stereo not given) returned PI4K2A block -5.1, LDHA block -0.9, D3 ag 20.1, D3 antag 54.4 and ADP-Glo counter -3.4%.
For Cc1ccc(-c2cc(C(=O)O)c3cc(Br)ccc3n2)o1 the results were PI4K2A block -13.2, LDHA block -1.1, PI5P4Ka inh -68.8*, D3 ag -7.3, D3 antag 7.1 and ADP-Glo counter 0.1%.
For Cc1cc(O)c(C(=O)/C=C/c2ccc(Cl)cc2)c(=O)o1 the results were PI4K2A block -4.3, LDHA block -4.9, PI5P4Ka inh -69.2*, D3 ag -6.7 and D3 antag -24.7.
For O=C(Oc1cc2oc(=O)cc(-c3ccccc3)c2cc1Cl)C1CCCCC1 the results were PI4K2A block 8.0, LDHA block -1.9, PI5P4Ka inh -88.0*, D3 ag 1.6, D3 antag 0.0 and ADP-Glo counter -7.6%.
For Cc1ccc(N=Cc2ccc[nH]2)cc1I the results were LDHA block -22.6.
CC(C)NCCCCOc1ccc(Br)cc1Cl was read as PI4K2A block 0.6, LDHA block -15.0, PI5P4Ka inh -1.1, D3 ag -1.9 and D3 antag -70.8*.
Screening CC(C)CNCc1ccc(-c2ccccc2Cl)o1 returned LDHA block 3.3.
`Cc1ccc(-c2cc(C(=O)NCc3ccco3)c3ccccc3n2)o1` gave PI4K2A block -19.5, LDHA block -1.4, PI5P4Ka inh -88.1*, D3 ag -1.3, D3 antag inconclusive and ADP-Glo counter -0.9%.
For N#CCCCc1cn(-c2cccc(-c3noc4c3C(=O)N(CC(=O)N3CCOCC3)CC4)c2)nn1 the results were PI4K2A block 3.4.
Screening COc1ccc(OC)c([N+](=O)[O-])c1C(N)=O returned PI4K2A block 5.7, LDHA block 9.4, PI5P4Ka inh -64.9*, D3 ag 5.0, D3 antag 7.9 and ADP-Glo counter -9.7%.
For Cc1ccccc1NC(=O)c1c(-c2ccccc2)noc1C the results were PI4K2A block 0.0, LDHA block -2.3, PI5P4Ka inh 0.0, D3 ag 2.0 and D3 antag inconclusive.
For Nc1nccnc1C(=O)Nc1ccc(Nc2ccccc2)cc1 the results were LDHA block -6.1.
Screening NC1=NC2(CCCCC2)n2c(nc3ccccc32)N1 returned PI4K2A block -2.0, LDHA block -5.2, PI5P4Ka inh -4.6, D3 ag 4.9 and D3 antag 5.7.
Cc1cc(Nc2cc(C(=O)O)ccc2C)n2ncnc2n1 was read as PI4K2A block -3.7, LDHA block -7.3, PI5P4Ka inh 4.1, D3 ag 2.9 and D3 antag -7.5.
Screening CCc1nnc(NC(=O)c2cc(-c3ccc(C)o3)nc3ccccc23)s1 returned PI4K2A block -3.5, LDHA block 0.8, PI5P4Ka inh -54.7*, D3 ag -2.0, D3 antag -30.0 and ADP-Glo counter 5.2%.
O=C(Nc1nnc(SCc2ccc(F)cc2)s1)c1ccc2ncsc2c1 was read as PI4K2A block -7.9, LDHA block -1.6, PI5P4Ka inh inconclusive, D3 ag 7.5 and D3 antag 11.2.
For COc1ccc(C(=O)OCC(=O)Nc2cc(C)ccc2C)c(C)c1 the results were LDHA block 3.9.

Screening data (PubChem BioAssay)
